CHT block: inhibits the human high affinity choline transporter; Q9GZV3; CHT-expressing cells, membrane potential dye, choline response; stronger effect = lower value; hit rate 0.86% among 310,000; B-score at 10 µM;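 active means B-score over 3 SD under the library average, and starting fluorescence ratio not unusually high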;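 further: choline stimulus applied at its EC90 after an EC20 pre-addition; B-score computed on integrated fluorescence ratio after choline addition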
PHOSPHO1 block: blocks human PHOSPHO1 phosphatase activity; Q8TCT1; recombinant PHOSPHO1, absorbance phosphatase assay; inhibition, % at 13.3 µM; hit rate 1.1% among 290,000; AID 1565; in the data active means inhibition above about 60%
ANO1 activ: mouse TMEM16A channel activation, primary screen; Q8BHY3; HEK293 TMEM16A/YFP-H148Q/I152L, iodide quench fluorescence; stronger effect = lower value; B-score at 10 µM; hit rate 0.3% among 340,000;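 active means fluorescence-ratio B-score plate-corrected deviation score at least 3 library SD below zero, with starting fluorescence score within 5 deviations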;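 further: channel opened by trigger with iodide after compound preincubation; score built on the fluorescence ratio of max minus min over baseline; more negative score means more quench and so TMEM16A activation or potentiation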
Target sequence (Q8BHY3 whole entry, looked up): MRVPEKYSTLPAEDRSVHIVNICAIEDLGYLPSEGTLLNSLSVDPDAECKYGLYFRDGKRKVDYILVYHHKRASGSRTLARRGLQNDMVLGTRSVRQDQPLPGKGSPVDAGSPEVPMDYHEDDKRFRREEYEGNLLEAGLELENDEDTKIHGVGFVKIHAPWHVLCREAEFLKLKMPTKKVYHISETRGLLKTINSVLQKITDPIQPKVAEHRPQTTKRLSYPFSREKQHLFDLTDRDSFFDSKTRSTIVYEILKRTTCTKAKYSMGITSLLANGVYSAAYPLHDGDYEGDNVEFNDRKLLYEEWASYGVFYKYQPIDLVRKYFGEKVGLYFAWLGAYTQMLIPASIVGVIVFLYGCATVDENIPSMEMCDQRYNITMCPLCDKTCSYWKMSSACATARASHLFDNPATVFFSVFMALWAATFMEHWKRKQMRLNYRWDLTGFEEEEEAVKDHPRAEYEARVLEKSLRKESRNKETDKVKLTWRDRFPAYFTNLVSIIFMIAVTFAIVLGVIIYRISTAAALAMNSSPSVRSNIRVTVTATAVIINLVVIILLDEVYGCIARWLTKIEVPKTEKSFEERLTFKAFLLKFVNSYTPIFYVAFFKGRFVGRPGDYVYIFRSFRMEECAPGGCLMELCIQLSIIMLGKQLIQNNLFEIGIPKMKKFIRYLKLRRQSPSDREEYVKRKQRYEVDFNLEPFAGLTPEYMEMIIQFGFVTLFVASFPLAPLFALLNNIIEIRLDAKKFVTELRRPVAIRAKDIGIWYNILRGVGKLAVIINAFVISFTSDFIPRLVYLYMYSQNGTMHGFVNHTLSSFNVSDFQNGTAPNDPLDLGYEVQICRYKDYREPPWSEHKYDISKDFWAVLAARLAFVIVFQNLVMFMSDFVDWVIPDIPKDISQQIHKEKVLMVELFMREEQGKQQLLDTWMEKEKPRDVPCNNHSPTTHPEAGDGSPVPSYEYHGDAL
HDAC3 inh: blocks human histone deacetylase 3; recombinant HDAC3, fluorogenic peptide/trypsin coupled, fluorescence; AID 2718; O15379; inhibition, % at 8.3 µM; hit rate 0.15% among 320,000; in the data active means inhibition above about 26%, passing the limit was not always enough
ANO1 block: blocks the mouse calcium-activated chloride channel TMEM16A. Q8BHY3. HEK293 TMEM16A/YFP iodide influx fluorescence, ionomycin. normalized B-score (activity score, 25-100; higher = stronger inhibition) at 10 µM. hit rate 1.2% among 310,000. AID 588511;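 active means ratio plate-corrected score three or more library SD toward inhibition, starting fluorescence score within five deviations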;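 further: score derived from kinetic fluorescence span divided by baseline fluorescence per well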
CHT PAM: human CHT allosteric activation. Q9GZV3. CHT-expressing cells, membrane potential dye, choline EC20; stronger effect = higher value; LV-AA mutant CHT in HEK293 cells. B-score at 10 µM. hit rate 0.49% among 310,000;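 active means initial fluorescence not abnormally high and integrated response B-score, plate-corrected, over 3 SD above library mean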
A number is an active result; n = inactive; x = no result shown. In the library only some 3.2% were active in any assay of this set; here they are far more common.

SMILES	CHT block	PHOSPHO1 block	ANO1 activ	HDAC3 inh	ANO1 block	CHT PAM
CC(=O)N1N=C(c2ccncc2)OC12CCCCC2	n	62.3	n	n	n	n
COc1cc(OC)nc(Oc2ccccc2/C=N/O)n1	n	x	n	n	n	n
Cc1ccc(NC(=O)CCc2nnc3ccc(N4CCC(C)CC4)nn23)nc1	n	n	n	n	n	n
Cc1ccc(NC(=O)CN(C)C(=O)CSc2nc3ccccc3c(=O)n2Cc2ccco2)cc1	n	n	n	n	100	n
O=c1c2ccccc2sc2c(CO)ccc(NCCN3CCCCC3)c12	x	x	n	x	x	x
CN(CC(=O)Nc1cccc(F)c1)C(=O)c1ccc(N2CCCCCC2)c([N+](=O)[O-])c1	n	x	n	x	n	n
Cc1cc(=S)[nH]c2ccccc12	n	100.2	n	n	n	n
Cc1ccc(SCC(=O)Nc2cc([N+](=O)[O-])ccc2O)cc1	n	n	n	n	25	n
Cc1nc2sc(C(c3ccco3)N3CCN(c4ccccc4F)CC3)c(O)n2n1 (stereo not drawn)	n	94	n	n	n	n
COCC(=O)Nc1cccc(Br)c1	n	n	n	x	n	n
CCCC(=O)Nc1ccc(NC(=O)c2ccccn2)cn1	n	n	x	n	n	n
Cc1ccc(CC(=O)Nc2ncc([N+](=O)[O-])s2)cc1	n	n	n	n	n	n
COc1cc2ncnc(NCc3ccccc3)c2cc1OC	n	n	n	n	n	n
COc1ccccc1NC(=O)N(Cc1ccco1)Cc1cc2cc(C)cc(C)c2[nH]c1=O	n	n	n	n	n	n
O=C(COc1ccc(S(=O)(=O)N2CCOCC2)cc1)N1CCN(c2ccccc2)CC1	n	68	n	x	n	n
Cc1ccc(O)c(NC(=O)c2ccc3c(c2)C(=O)N(Cc2cccnc2)C3=O)c1	n	62.8	n	n	n	n
CC(=O)Cc1nsc(NC(=O)c2ccc(-c3cccc(Cl)c3)o2)n1	n	n	n	n	n	n
C/C(=N\NS(=O)(=O)c1ccc(C)c([N+](=O)[O-])c1)c1cc2ccccc2o1	n	79	n	n	n	n
CCOc1ccc(C(=S)NC2CCCCC2)cc1OC	n	81	n	n	n	n
CCN1C(c2ccccc2)C(C)C(=O)C(C)C1c1ccccc1 (stereo not drawn)	n	n	n	n	n	8.6
COc1ccc(C2CC(=O)c3cnn(-c4nc(C)cc(C)n4)c3C2)cc1 (stereo not drawn)	n	n	n	n	n	n
CCN1CCc2c(sc(NC(=O)Cc3ccccc3)c2C(=O)OC)C1	n	n	n	n	n	n
Cc1cc2ncn(C(=O)c3c(-c4c(Cl)cccc4Cl)noc3C)c2cc1C	n	n	x	n	n	n
S=c1[nH]nc(Cc2cccc3ccccc23)n1-c1ccccc1	n	94	-7.2	n	n	n
CCOC(=O)C1=C(C)NC(SCC(=O)Nc2nc(C)cs2)=C(C#N)C1c1cccs1 (stereo not drawn)	n	76	x	n	n	n
SMILES	CHT block	PHOSPHO1 block	ANO1 activ	HDAC3 inh	ANO1 block	CHT PAM
CCOC(=O)c1sc(NC(=O)C(CC)Sc2nnc3c4ccccc4n(C(C)C)c3n2)nc1C (stereo not drawn)	x	68.4	n	x	x	x
Oc1ccc2ccccc2c1CNc1ccc2ccccc2c1	x	x	n	x	x	x
COc1ccc(-c2cnc(SCC(=O)Nc3ccc4c(c3)OCO4)n2Cc2ccco2)cc1	x	102	n	x	x	x
CCC(c1nnc(SCC(=O)Nc2cc(Cl)ccc2C#N)n1C1CCCCC1)N(C)C (stereo not drawn)	n	n	n	n	n	n
CCOC(=O)c1cn(CC)c2cc(N3CCN(C)CC3)c(F)cc2c1=O	n	n	n	n	n	n
Cc1ccc(-n2ncc3c2ncn2c(C)nnc32)cc1C	n	60	n	n	n	n
O=C(Nc1cc(S(=O)(=O)Nc2ccccc2Cl)ccc1O)c1ccc(F)cc1F	x	x	n	n	x	x
COc1ccc(Cl)cc1NC(=O)C1COc2ccccc2O1 (stereo not drawn)	n	n	n	n	n	n
CC(C)COc1ccc(C(=O)Nc2ccc(NC(=O)c3ccco3)cc2)cc1	n	n	n	n	n	n
O=S(=O)(c1ccc(Br)cc1)N1CCCc2ccccc21	n	n	n	n	n	n
COc1ccc(/C=C2\SC(=S)N(NC(=O)c3ccncc3)C2=O)cc1OC	-7.99	n	x	n	n	n
CC1CCN(C(=O)CSc2nnc(CNC(=O)c3ccco3)o2)CC1	n	n	-15	n	n	n
CN(C)c1ccc(/C=C/c2nc3ccccc3s2)cc1	n	n	n	n	n	n
Cc1ccc(NC(=O)c2cccs2)cc1S(=O)(=O)Nc1cccc(Cl)c1	n	n	n	n	100	n
Cc1cnc(NC(=O)c2ccc(-c3nc4ccccc4s3)o2)s1	n	104.8	n	n	n	n
O=C(NCCc1ccc(Cl)cc1)c1ccc(CNc2c(N3CCOCC3)c(=O)c2=O)cc1	n	n	-6.6	n	n	n
CCC(/C=N/NC(=O)C(N)=O)CC	n	n	-5.35	n	n	n
CN(C)c1nc(N)nc(Nc2ccccc2C#N)n1	n	n	n	n	n	n
Cc1cccc(N2CCN(S(=O)(=O)c3ccc4c(c3)CC(=O)N4C)CC2)c1C	n	n	n	n	n	n
COCCCNC(=S)NNC(=O)c1ccc(C(C)(C)C)cc1	n	n	n	n	n	n
C=CCC[C@H](Cc1ccc(F)cc1)C(=O)OC[C@@H](NC(=O)[C@@H](CC=C)CC(=O)N[C@@H](CO)Cc1ccccc1)C(C)(C)C	x	x	n	32	x	x
O=C(CCc1nnc(CCCCc2ccccc2)o1)NCCN1CCCCC1=O	n	60	n	n	n	n
CCn1c(COc2c(C)cccc2C)nnc1SCC(=O)N1CCN(c2ccccc2)CC1	n	n	n	n	n	n
Cc1ccccc1SCCNC(=O)c1ccccc1Br	n	60.0	n	n	n	n
CCn1c(SC(=O)NC2CCCCC2)nnc1-c1cccs1	n	n	n	n	n	n
CC1=NN(C(N)=S)C(=O)C1N=Nc1c(Cl)cc([N+](=O)[O-])cc1Cl (stereo not drawn)	n	n	n	n	25	n
CCCCC(=O)N(c1ccc(C(=O)O)cc1)c1nc(-c2ccc(Cl)cc2)c(CC)s1	n	n	n	n	100	n
